# Pf growth 96h: P. falciparum growth inhibition at 96 hour, primary screen for plastid delayed-death inhibitors | AID 504834 | actives 6.9% (n = 320,000) | P. falciparum luciferase reporter growth, 96 h | Potency, µM (series often up to 28.7 µM), most hits filed as inhibitors
#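 Plates of compound plus infected erythrocytes (2% hematocrit, 0.05% parasitemia final) incubate 96 hours, 37 C, 5% CO2. Detection reagent added; reduced luminescence from the parasites' luciferase reporter flags inhibition.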
# NS1 inh: blocks influenza NS1 protein function; Potency, µM (highest dose often 46.1 µM); actives 0.4% (n = 270,000); calls by dose curve; also: actives are rising curves; nearly all actives have a fitted effect of over 50% in size
#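 Recovery from NS1-induced slow growth read by OD600 in budding yeast switched to galactose assay medium (pH 6.0, -URA) at 1:100 dilution. Compound 23 nl per well; the matching strain lacking NS1 serves as control.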
# Pf growth 48h: inhibits P. falciparum growth in the first generation, 48 h. AID 504832. Potency, µM (highest dose often 28.7 µM), most hits filed as inhibitors. P. falciparum luciferase growth in erythrocytes, 48 h. actives 5.9% (n = 310,000)
#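 Here the parasites carry a stable luciferase gene and grow inside erythrocytes in Albumax-based RPMI medium with compound for one erythrocytic cycle. Activity is scored as loss of luminescent signal.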
# VACV Venus inh: vaccinia inhibition (Venus reporter); Vaccinia virus Venus reporter expression, fluorescence; actives 0.46% (n = 330,000); Potency, µM (series often up to 36.5 µM), hits mostly inhibitors; AID 720580; calls by dose curve; tested in A549 cells; also: nearly all actives have a fitted effect of over 30% in size
# Vaccinia mCherry: inhibitors of vaccinia virus infection (mCherry reporter signal). Potency, µM (doses to about 36.5 µM), usual class: inhibitors. Vaccinia virus mCherry reporter infection, fluorescence. AID 720579. actives 0.63% (n = 310,000); calls by dose curve; tested in A549 cells; also: nearly all actives have a fitted effect of over 35% in size
# HCV inhibitor: blocks hepatitis C virus. Huh7.5.1 HCVcc-Cre infection, luciferase reporter, 44 h. Potency, µM (top dose mostly 41.8 µM), hits mostly inhibitors. actives 3.4% (n = 340,000)
#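 Whole-lifecycle infectious HCVcc-Cre system; cells 1,000/well, compound then virus (~0.5 moi) added 4 h after plating, 44 h culture. Luciferase read 15 sec following 15 min substrate incubation, room temp.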
# Hits are given with their value; i = inactive; ? = inconclusive; nt = no result given; [ ] = remark or other dose. Only some compounds are listed: those with a hit (about 11% of all), similar ones and a draw of the others. Unless noted, calls follow the shape of the dose curve; as a rule, active = well fitted inhibition curve with a large enough effect; inconclusive = small, poorly fitted or top-dose-only effect, or another doubt; inactive = no such curve, though single readings can be large or run the other way.
SMILES,Pf growth 96h,NS1 inh,Pf growth 48h,VACV Venus inh,Vaccinia mCherry,HCV inhibitor
COC(=O)c1ccc(Cn2cnc3cnccc32)cc1,i,i,i,nt,nt,i
COc1ccc(/C=C/C(=O)Nc2cc(C)nn2-c2nc3ccccc3n2Cc2cccc([N+](=O)[O-])c2)cc1,9.3µM,i,?,i,i,?
O=C(Nc1ccc(C(=O)N2CCC(O)(c3ccc(Cl)c(C(F)(F)F)c3)CC2)cc1)c1ccc(Br)o1,13µM,nt,?,?,i,i
COc1ccccc1CNC(=O)c1[nH]c(C)c(C(C)=O)c1C,?,i,i,nt,nt,i
CCc1cc(C(=O)OC)c(N2C(=O)C3C4C=CC(C4)C3C2=O)s1 (stereo not given),i,i,i,i,i,i
COc1cc(C(=O)Nc2nc(C)c(Cc3ccc4c(c3)OCO4)s2)cc(OC)c1OC,?,?,?,nt,nt,10µM
CCOC(=O)N1CCN(c2c(NCC3CCN(Cc4cccc(C)c4)CC3)c(=O)c2=O)CC1,6.57µM,i,i,i,i,i
Cc1ccc(NC(=O)C[n+]2cc(-c3ccccc3)n3c2CCC3)c(C)c1,5.2µM,i,?,i,i,i
Cc1csc2nc(CNS(=O)(=O)N(C)C)cn12,i,i,nt,i,i,i
Cc1cccc(OCC(=O)NCC(=O)N/N=C/c2ccc(O)cc2O)c1,?,i,10µM,nt,nt,?
CC1(C)C2CC=C(/C=N/NC(=O)c3ccccc3O)C1C2 (stereo not given),i,i,i,i,?,i
CCC(=O)N1CCN(c2ccc(NC(=S)NC(=O)COc3ccccc3)cc2)CC1,15µM,i,i,nt,nt,i
Cc1cc(C)c(S(=O)(=O)N2CCC(C(=O)NCc3ccco3)CC2)c(C)c1,?,i,?,nt,nt,i
O=C1C2C3C=CC(CC3)C2C(=O)N1c1ccccc1F (stereo not given),i,i,i,i,?,i
O=C(c1ccc(CS(=O)(=O)c2ccc(Br)cc2)o1)N1CCCCCC1,i,i,nt,i,i,?
C[n+]1cn(/N=C/c2ccccc2)c2ccccc21,13µM,?,?,i,i,i
CCOc1ccc(C(=O)Nc2ccc(S(=O)(=O)N(Cc3ccccc3)c3ccccc3)cc2)cc1,nt,nt,nt,i[7.34 µM],i[7.34 µM],nt
O=c1c2ccccc2nc(/C=C/c2ccc([N+](=O)[O-])o2)n1-c1ccc(O)cc1,?,nt,9.28µM,i,3.55µM,?
Cc1ccc(-n2nnnc2SCC(=O)Nc2ccccc2N2CCCCC2)cc1C,?,i,2.33µM,?,nt,10µM
C=CCOC(=O)C1=C[C@@H](c2csc3ccccc23)C[C@@H](OCc2ccc(CO)cc2)O1,13µM,i,?,i,i,?
CC(OC(=O)Cn1cnc2ccccc2c1=O)C(=O)N(C)c1ccccc1 (stereo not given),i,nt,i,i,i,i
CCC(=O)N1CCN(c2ccccc2NC(=S)NC(=O)c2cccc([N+](=O)[O-])c2)CC1,i,nt,i,i,i,?
CC1CCCC(NC(=S)NC(=O)c2cncc(Br)c2)C1C (stereo not given),i,i,13µM,i,i,i
COc1cc(OC)cc(-c2c(-c3cccs3)c3cc(-c4cnc(N)nc4)ccc3n2C)c1,nt,nt,nt,?,i,?
COc1ccc(OC)c(NC(=O)CC2SC(=Nc3ccc(F)cc3)N(CCC3=CCCCC3)C2=O)c1 (stereo not given),4.15µM,i,?,i,i,?
SMILES,Pf growth 96h,NS1 inh,Pf growth 48h,VACV Venus inh,Vaccinia mCherry,HCV inhibitor
CC1(c2ccccc2)NC(=O)N(NC(=O)CSc2n[nH]c(N)n2)C1=O (stereo not given),i,i,i,nt,nt,i
COc1cc(C(=O)Nc2ccc(C)cc2C(NCC(=O)NN)c2ccccc2)cc(OC)c1OC (stereo not given),4.65µM,?,i[0.00184 µM],nt,nt,i
CCOC(=O)c1[nH]c2cc(OC)c(OC)cc2c1NC(=O)CCN1CCSCC1,i,i,i,i,i,i
CCn1ncc(CN2CCC(Oc3cc(C(=O)NC4CC4)ccc3OC)CC2)c1C,1µM,i,i,i,i,nt
Cc1ccccc1-n1nc2c(c1NC(=O)c1cccs1)CS(=O)(=O)C2,i,i,i,nt,nt,i
CCOc1ccccc1NC(=O)CN1C(=O)COc2ccccc21,12µM,i,i,nt,nt,i
CCCn1c(C(C)Nc2nc(-c3ccc(C)cc3)cs2)nc2cc(Cl)c(Cl)cc21 (stereo not given),?,i,i,i,i,?
Cc1ccc(OCC(=O)Nc2cccc(-c3nnc(-c4ccccc4)o3)c2)c(C)c1,?,i,i,nt,nt,?
CCOC(=O)C(=N/O)/C(C)=N/NC(C)=O,i,nt,i,i,i,i
O=C(CCl)Nc1cccn2ncnc12,nt,i,10µM,7.9µM,nt,?
O=C(CSc1nnc(-c2cccc(S(=O)(=O)N3CCCC3)c2)n1-c1ccccc1)Nc1ccc(C(=O)O)cc1,i,nt,i,i,i,i
CCOc1ccccc1NC(=O)c1cc(CC(C)C)oc1C,i,i,10µM,nt,nt,i
Cc1nc2ccc(Cl)cn2c1[N+](=O)[O-],nt,nt,nt,i,i,nt
COc1ccc(N2CCN(CCCn3c(=S)[nH]c4ncccc4c3=O)CC2)cc1,13µM,i,nt,nt,nt,i
O=C1N=C(N2CCOCC2)S/C1=C/c1cccs1,12µM,i,i,nt,nt,i
Cc1cc2nncn2c2ccccc12,nt,i,?,i,i,i
Fc1ccccc1-c1csc(=Nc2cccnc2)n1CC1CCCO1 (stereo not given),12µM,i,8.3µM,i,i,?
COc1ccccc1N1CCN(CC(O)COc2cc(C)cc(C)c2)CC1 (stereo not given),nt,nt,nt,i,i,nt
Cc1ccc(C)c(N2CCN(C(=O)CN3C(=O)COc4ccc(S(=O)(=O)N5CCC(C)CC5)cc43)CC2)c1,nt,nt,nt,i,i,nt
O=C(COc1ccccc1Cl)NC(=S)Nc1ccc(CN2CCOCC2)cc1,?,i,i,i,i,i
CCOC(=O)C1CCN(C(=O)c2ccc(OC)cc2OC)CC1,13.1µM,i,i,i,i,i
CSCCC(NC(=O)c1ccc(Cl)cc1Cl)C(=O)N1CCCCCCC1 (stereo not given),i,nt,?,i,i,i

# Bioassay records deposited in PubChem by National Center for Advancing Translational Sciences (NCATS).
